Laboratory results as given in PubChem BioAssay (NCATS).
Results filed as inconclusive are left out. Unmarked numbers belong to inactive results. Calls of active or inactive are those of the source. The call rests on the fitted dose curve; in most records, active means well fitted inhibition curve with a large enough effect; inconclusive means small, poorly fitted or top-dose-only effect; inactive means flat fitted curve, though single readings scatter.

Tested on: NIH3T3
Assay: Cytotoxic Profiling of Annotated Libraries Using Quantitative High-Throughput Screening (AID 1296008); further: nearly all actives have a fitted effect of over 60% in size
Details: Five cell lines viability, CellTiter-Glo ATP luminescence, 48-72 h; max response: active compounds read low
In short: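 Cells exposed to compounds for 48 or 72 hr at 37 degrees Celsius. Viability read as ATP-coupled luminescence with CellTiter-Glo after 10 min at room temperature.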
On the % scale 0 is the no-effect control and ±100 the full control effect; potency means the concentration at half of the fitted maximal effect.

Compound	max response [%]	Potency
CCC(C)/C=C(C)/C=C/C1=CC2=C(Cl)C(=O)C(C)(OC(C)=O)C(=O)C2=CO1 (stereo not drawn)	-56.4	
COC1CC(O[C@H]2CC[C@]3(C)C4CC[C@]5(C)[C@@H](C6=CC(=O)OC6)[C@@H](OC(C)=O)C[C@]5(O)C4CC[C@@H]3C2)OC(C)C1O (stereo partly drawn)	-14.3	
C[C@H]1O[C@@H](O[C@H]2CC[C@]3(C=O)C4CC[C@]5(C)[C@@H](C6=CC(=O)OC6)CC[C@]5(O)[C@@H]4CC[C@]3(O)C2)C[C@@H](O)[C@@H]1O (stereo partly drawn)	-1.6	
CC1=CC2OC3[C@H](O)C[C@@](C)([C@]34CO4)[C@@]2(CO)[C@H](O)C1=O (stereo partly drawn)		1300 nM (active)
C=C1[C@@H](C)[C@H]2[C@H](Cc3ccccc3)NC(=O)[C@]23OC(=O)/C=C/C(=O)CCC[C@@H](C)C/C=C/[C@H]3[C@@H]1O		1160 nM (active)
COC1CC(O[C@H]2CC[C@@]3(C)C(CCC4C3CC[C@]3(C)[C@@H](C5=CC(=O)OC5)CC[C@]43O)C2)OC(C)C1O (stereo partly drawn)	-0.0473	
CC(C)(C)[C@]1(O)C[C@@H]2OC(=O)C[C@@]23C(=O)O[C@@H]2OC(=O)[C@@H](O)[C@]213	3.76	
CNC(=O)c1cc(C#N)cc(C)c1NC(=O)c1cc(Br)nn1-c1ncccc1Cl	-18.9	
COC1CC(O[C@H]2CC[C@]3(C=O)C4CC[C@]5(C)[C@@H](C6=CC(=O)OC6)CC[C@]5(O)[C@@H]4CC[C@@H]3C2)OC(C)C1O[C@@H]1O[C@H](CO)[C@@H](O[C@@H]2O[C@H](CO)[C@@H](O)[C@H](O)[C@H]2O)[C@H](O)[C@H]1O (stereo partly drawn)	3.23	
CC[C@@H]1C[C@H]2CC[C@H](O2)[C@H](C)C(=O)O[C@@H](C)C[C@@H]2CC[C@@H](O2)[C@@H](C)C(=O)O[C@H](CC)C[C@H]2CC[C@H](O2)[C@H](C)C(=O)O[C@@H](C)C[C@@H]2CC[C@@H](O2)[C@@H](C)C(=O)O1		86.2 nM (active)
CO[C@@H]1C[C@H](O[C@H]2CC[C@@]3(C)C(CCC4C3CC[C@]3(C)[C@@H](C5=CC(=O)OC5)[C@@H](OC(C)=O)CC43O)C2)O[C@H](C)[C@@H]1O[C@H]1O[C@H](CO[C@@H]2O[C@H](CO)[C@@H](O)[C@H](O)[C@H]2O)[C@@H](O)[C@H](O)[C@H]1O (stereo partly drawn)	-8.42	
CC(=O)O[C@@H]1[C@@H](O)[C@H]2O[C@@H]3C=C(C)[C@@H](O)C[C@]3(CO)[C@]1(C)[C@]21CO1		904 nM (active)
CO[C@H]1C[C@H](O[C@H]2CC[C@@]3(C)C(=CCC4C3CC[C@]3(C)[C@@H](C5=CC(=O)OC5)CC[C@]43O)C2)O[C@@H](C)[C@@H]1O[C@@H]1O[C@H](CO[C@@H]2O[C@H](CO)[C@@H](O)[C@H](O)[C@H]2O)[C@@H](O)[C@H](O)[C@H]1O (stereo partly drawn)	-5.72	
c1cncc(OC[C@@H]2CCN2)c1	-2.03	
CC(=O)OC[C@]12C[C@H](OC(=O)CC(C)C)C(C)=C[C@H]1O[C@@H]1[C@H](O)C[C@@]2(C)[C@]12CO2		893 nM (active)
CNc1ccc2oc(C[C@H]3O[C@@]4(CC[C@H]3C)O[C@H](C(C)C(=O)c3ccc[nH]3)[C@H](C)C[C@H]4C)nc2c1C(=O)O (stereo partly drawn)		3660 nM (active)
C[N@@+]1(CC2CC2)CC[C@]23c4c5ccc(O)c4O[C@H]2C(=O)CC[C@@]3(O)[C@H]1C5	2.77	
COc1ccc2c3c([nH]c2c1)C(C=C(C)C)N1C(=O)C2CCCN2C(=O)C1C3 (stereo not drawn)	-20.2	
CC(=O)OC[C@]12C[C@H](OC(=O)CC(C)C)C(C)=C[C@H]1O[C@@H]1[C@H](O)[C@@H](O)[C@@]2(C)[C@]12CO2		100 nM (active)
C[C@]12CC[C@H](O)C[C@H]1CC[C@@H]1[C@@H]2[C@H](O)C(=O)[C@]2(C)[C@@H](c3ccc(=O)oc3)CC[C@]12O	-1.67	
O=C(CC1NCCC[C@H]1O)Cn1cnc2cc(Br)c(Cl)cc2c1=O (stereo partly drawn)	-4.52	
CC(=O)OC[C@]12C[C@H](OC(=O)CC(C)C)C(C)=C[C@H]1O[C@@H]1[C@H](O)[C@@H](OC(C)=O)[C@@]2(C)[C@@]12CO2		50.2 nM (active)
CC1=C[C@H]2O[C@@H]3C[C@H]4OC(=O)/C=C/C=C/C(=O)OCC/C(C)=C/C(=O)OC[C@@]2(CC1)[C@]4(C)[C@]31CO1		28.2 nM (active)
